For seven compounds, growth results are on record in PubChem BioAssay (NCI).

This is part of a sample that, as a whole, favours compounds with a hit. Of some 83,000 tested, about 20% had one in any assay.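 The test compound was applied at a single concentration to cells in 96-well plates for 48 hours, and percent growth was recorded.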 Unmarked numbers belong to inactive results. Activity calls are given as the source filed them. How the source made its calls: active means growth percent below 10; inactive means the rest.

Test systems include DU-145 prostate; K-562 leukemia; MALME-3M melanoma; MDA-MB-231 breast; RXF 393 renal; SF-268 CNS; SF-295 CNS; SF-539 CNS; UACC-257 melanoma; M14 melanoma; HCT-15 colon; HT29 colon; SNB-75 CNS; SNB-19 CNS; U251 CNS; PC-3 prostate; SK-MEL-5 melanoma; UACC-62 melanoma; LOX IMVI melanoma; SK-MEL-28 melanoma.
What all share (test): NCI-60 one-dose screen, 48 h (100 = growth as untreated, 0 = no growth, -100 = all killed)
Common to all, as to details: 10 µM unless noted

Regarding `CN1CCN(CCCOc2cccc3nc(Nc4ccc(F)c(F)c4)ccc23)CC1`, the growth in the experiment on DU-145 prostate was 7.31% (active); in the experiment on K-562 leukemia, -41.5% (active); in the experiment on MALME-3M melanoma it was -64.8% (active); with MDA-MB-231 breast it was -69.9% (active); in the experiment on RXF 393 renal it was 16.4%; in the experiment with SF-268 CNS, 26%. The growth was -65% (active) with SF-295 CNS; -53.5% (active) in the experiment with SF-539 CNS; -76.7% (active) in the experiment on UACC-257 melanoma; -78.5% (active) with M14 melanoma; -79.9% (active) in the experiment on HCT-15 colon; -69.5% (active) in the experiment with HT29 colon. Also, the growth is -5.9% (active) in the experiment on SNB-75 CNS; -17.4% (active) in the experiment with SNB-19 CNS; -70.3% (active) in the experiment on U251 CNS; -43.6% (active) in the experiment with PC-3 prostate; -100% (active) in the experiment on SK-MEL-5 melanoma; -75.4% (active) with UACC-62 melanoma. Besides, the growth in the experiment on LOX IMVI melanoma is -87.7% (active); with SK-MEL-28 melanoma, -82.3% (active).

For the compound `Cn1c(=O)c2[nH]c(SCC(=O)Nc3ccc(C(=O)/C=C/c4ccccc4Cl)cc3)nc2n(C)c1=O`, the growth was 102% with DU-145 prostate; 84.4% in the experiment on K-562 leukemia; 112% with MALME-3M melanoma; 106% in the experiment with MDA-MB-231 breast; 105% in the experiment with RXF 393 renal; 89.7% in the experiment with SF-268 CNS. In addition, the growth with SF-295 CNS is 90.5%; with SF-539 CNS, 101%; with UACC-257 melanoma, 86.1%; in the experiment with M14 melanoma, 99.5%; with HCT-15 colon, 92.5%; in the experiment with HT29 colon, 119%. In addition, the growth in the experiment on SNB-75 CNS is 77.1%; with SNB-19 CNS, 97.1%; in the experiment on U251 CNS, 91.9%; with PC-3 prostate, 93.4%; with SK-MEL-5 melanoma, 90%; in the experiment on UACC-62 melanoma it was 95.6%. Moreover, the values for the growth in the experiment with LOX IMVI melanoma and in the experiment with SK-MEL-28 melanoma were 96.4% and 99.9%, respectively.

Consider `C=C1CC[C@@H]2C(C)(C)[C@@H](O)CC[C@@]2(C)[C@@H]1COc1ccc2ccc(=O)oc2c1`, for which the growth in the experiment on DU-145 prostate is 91.8%; in the experiment on K-562 leukemia, 53.3%; with MALME-3M melanoma it was 89%; with MDA-MB-231 breast, 89.4%; in the experiment with RXF 393 renal it was 88.5%; in the experiment on SF-268 CNS, 78%. The growth in the experiment on SF-295 CNS is 62.5%; with SF-539 CNS, 86.1%; in the experiment with UACC-257 melanoma, 77.3%; in the experiment on M14 melanoma it was 80.4%; in the experiment on HCT-15 colon, 66.7%; in the experiment with HT29 colon, 64.3%. In addition, the growth is 83.8% in the experiment with SNB-75 CNS; 85.8% in the experiment with SNB-19 CNS; 75.8% in the experiment with U251 CNS; 49.7% with PC-3 prostate; 61.7% with SK-MEL-5 melanoma; 55.1% in the experiment on UACC-62 melanoma. Besides, the growth with LOX IMVI melanoma is 82.8%; with SK-MEL-28 melanoma it was 92.3%.

In the case of `C#CCn1cnc2cnc(Nc3cccc(NC(=O)C=C)c3)nc21`, the growth is 93.5% [6.25 µM] in the experiment with DU-145 prostate; 5.9% [6.25 µM] (active) in the experiment on K-562 leukemia; 76.7% [6.25 µM] in the experiment with MALME-3M melanoma; 81.5% [6.25 µM] in the experiment with MDA-MB-231 breast; 86.6% [6.25 µM] in the experiment on RXF 393 renal; 84.7% [6.25 µM] in the experiment with SF-268 CNS. The growth with SF-295 CNS was 72.4% [6.25 µM]; with SF-539 CNS, 72.3% [6.25 µM]; with UACC-257 melanoma it was 61.5% [6.25 µM]; in the experiment on M14 melanoma it was 62% [6.25 µM]; with HCT-15 colon, 91.7% [6.25 µM]; in the experiment with HT29 colon it was 70.5% [6.25 µM]. The growth with SNB-75 CNS was 86.2% [6.25 µM]; in the experiment with SNB-19 CNS, 88.3% [6.25 µM]; in the experiment on U251 CNS, 75.5% [6.25 µM]; with PC-3 prostate, 9.21% [6.25 µM] (active); in the experiment on SK-MEL-5 melanoma, 92.4% [6.25 µM]; in the experiment with UACC-62 melanoma, 62.5% [6.25 µM]. Also, the growth in the experiment with LOX IMVI melanoma is 82.7% [6.25 µM]; with SK-MEL-28 melanoma, 82.2% [6.25 µM].

On to `O=c1c2c3c(sc2n2c(-c4cc(-c5ccccc5)no4)nnc2n1Cc1ccccc1)CCCC3`, for which the growth with DU-145 prostate was 88.5%; in the experiment on K-562 leukemia it was 64.9%; in the experiment on MALME-3M melanoma it was 122%; with MDA-MB-231 breast, 80.5%; in the experiment with RXF 393 renal it was 77.8%; in the experiment on SF-268 CNS it was 93.5%. Also, the growth is 83.4% with SF-295 CNS; 114% in the experiment with SF-539 CNS; 110% in the experiment on UACC-257 melanoma; 111% with M14 melanoma; 96.9% in the experiment on HCT-15 colon; 108% in the experiment with HT29 colon. The growth in the experiment on SNB-75 CNS was 76.2%; with SNB-19 CNS it was 55.7%; in the experiment on U251 CNS, 94.3%; in the experiment with PC-3 prostate, 71.8%; with SK-MEL-5 melanoma, 105%; in the experiment on UACC-62 melanoma it was 80.7%. The figures for the growth with LOX IMVI melanoma and with SK-MEL-28 melanoma were 81% and 127%, respectively.

As to `COc1cc(/C=C/C(=O)/C=C(O)/C=C/c2ccc(OC(=O)C34CC5CC(CC(C5)C3)C4)c(OC)c2)ccc1OC(=O)C12CC3CC(CC(C3)C1)C2`, the growth was 113% in the experiment on DU-145 prostate; 106% in the experiment with K-562 leukemia; 97% in the experiment with MALME-3M melanoma; 103% in the experiment with MDA-MB-231 breast; 106% in the experiment with RXF 393 renal; 95.6% with SF-268 CNS. Besides, the growth in the experiment on SF-295 CNS was 99.2%; in the experiment with SF-539 CNS it was 95.2%; in the experiment on UACC-257 melanoma it was 112%; in the experiment on M14 melanoma it was 102%; in the experiment on HCT-15 colon it was 99.3%; with HT29 colon it was 104%. The growth is 90% with SNB-75 CNS; 101% with SNB-19 CNS; 104% in the experiment with U251 CNS; 101% in the experiment with PC-3 prostate; 105% in the experiment on SK-MEL-5 melanoma; 98.8% with UACC-62 melanoma. Further, the growth was 95.3% in the experiment with LOX IMVI melanoma and 100% with SK-MEL-28 melanoma.

As for `NS(=O)(=O)c1ccc(NC(=O)/C(=C\c2ccc(Cl)cc2Cl)NC(=O)c2ccccc2)cc1`, the growth was 109% in the experiment with DU-145 prostate; 88.2% in the experiment with K-562 leukemia; 93.2% with MALME-3M melanoma; 105% in the experiment with MDA-MB-231 breast; 96% with RXF 393 renal; 94.5% with SF-268 CNS. Besides, the growth in the experiment on SF-295 CNS is 104%; in the experiment on SF-539 CNS, 95.7%; in the experiment with UACC-257 melanoma, 102%; in the experiment with M14 melanoma it was 102%; in the experiment on HCT-15 colon it was 110%; with HT29 colon it was 103%. Besides, the growth was 81.4% with SNB-75 CNS; 95.6% in the experiment on SNB-19 CNS; 97.1% with U251 CNS; 89.4% in the experiment on PC-3 prostate; 90.2% in the experiment on SK-MEL-5 melanoma; 74.9% in the experiment with UACC-62 melanoma. For the same compound, the growth in the experiment with LOX IMVI melanoma was 96.2%; in the experiment with SK-MEL-28 melanoma, 110%.
